Data as given in PubChem BioAssay.
Records with an inconclusive call do not appear. Activity calls are given as the source filed them.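 How the source made its calls, unless noted: active means normalized viability below 100% at a tested concentration; inactive means the rest.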

How the values were obtained:
[1] = growth inhibition of DIPG glioma cells, dose response, cell-based, SU-DIPG-XVII, MIPE5.0, CellTiter-Glo, qHTS (AID 1347060; cut-off not given, nearly all actives have AC50 up to about 26 µM;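 on AC50: cells exposed to compound for 48 hours before viability readout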); conditions: SU-DIPG-XVII viability, CellTiter-Glo ATP luminescence
[2] = growth inhibition of DIPG glioma cells, dose response, cell-based, SU-DIPG-XIII, MIPE4.0, CellTiter-Glo, qHTS (AID 1347061; cut-off not given, nearly all actives have AC50 up to about 37 µM;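 further: cells exposed to compound for 48 hours before readout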); conditions: SU-DIPG-XIII viability, CellTiter-Glo ATP luminescence
[3] = growth inhibition of DIPG glioma cells, dose response, cell-based, JHH-DIPG-1, MIPE4.0, CellTiter-Glo, qHTS (AID 1347062; cut-off not given, nearly all actives have AC50 up to about 27 µM;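 on AC50: cells exposed to compound for two days before readout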); conditions: JHH-DIPG-1 viability, CellTiter-Glo ATP luminescence
[4] = growth inhibition of DIPG glioma cells, dose response, cell-based, SU-DIPG-IV, MIPE4.0, CellTiter-Glo, qHTS (AID 1347063; cut-off not given, nearly all actives have AC50 up to about 30 µM;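 further: compound exposure lasted 48 hours before the viability readout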); conditions: SU-DIPG-IV viability, CellTiter-Glo ATP luminescence
[5] = growth inhibition of DIPG glioma cells, dose response, cell-based, SU-DIPG-XIII, MIPE5.0, CellTiter-Glo, qHTS (AID 1347064; cut-off not given, nearly all actives have AC50 up to about 23 µM;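 on AC50: cells exposed to compound for 48 hours before the viability read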); conditions: SU-DIPG-XIII viability, CellTiter-Glo ATP luminescence
[6] = viability loss in pontine glioma line – cell-based, SU-DIPG-XXV, MIPE5.0, CellTiter-Glo, qHTS, dose response (AID 1347065; cut-off not given, nearly all actives have AC50 up to about 26 µM;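 further: cells exposed to compound for 48 hours before ATP readout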); conditions: CellTiter-Glo ATP luminescence
[7] = SU-DIPG-VI glioma cell viability, MIPE4.0 library, CellTiter-Glo luminescence, qHTS (AID 1347066; cut-off not given, nearly all actives have AC50 up to about 30 µM;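 further: cells exposed to compound for 48 hours before readout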); conditions: CellTiter-Glo ATP luminescence
[8] = JHH-DIPG-1 glioma cell viability, MIPE5.0 library, CellTiter-Glo luminescence, qHTS (AID 1347067; cut-off not given, nearly all actives have AC50 up to about 26 µM;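 further: cells exposed to compound for 48 hours before readout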); conditions: JHH-DIPG-1 glioma viability, CellTiter-Glo ATP luminescence
[9] = SU-DIPG-XXV glioma cell viability, MIPE5.0 library, qHTS (AID 1347068; cut-off not given, nearly all actives have IC50 up to about 30 µM;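 on IC50: cells exposed to compound for 48 hours before viability readout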)
[10] = sensitizers of A549 cells to miR-34 induction, primary screen, imaging, A549 dox-inducible miR-34, nuclei and caspase counts (AID 1347080;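 active means compounds whose cell count with miR-34 switched on is under 0.7 times the count with it off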); conditions: A549 miR-34 inducible, Hoechst nuclei count, 48 h
[11] = survival rescue of mitochondrial mutant cells in low glucose, primary screen, MELAS cybrids, Rieske KO mouse fibroblasts, CellTiter-Glo (AID 1508586;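 active means mean z-score across replicates of 1.96 or higher in either the MELAS or the Rieske mutant cell line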;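 further: z relative to plate mean and SD of compound and empty wells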)
[12] = ovarian cancer cell viability with rucaparib, profiling panel, oncology-focused library, rucaparib conditional (AID 1508598); conditions: patient-derived ovarian cancer cells, CellTiter-Glo viability, 144 h, stronger effect = lower value
[13] = modifiers of HSF1 nuclear foci, imaging, Selleck Cancer Library (AID 1347162; in the data active means plate-normalised HSF1 focus index below about 0.46); conditions: human cells, at 10 µM; SSMD: measured here: HSF1 foci SSMD mean; cell count: measured here: cell number; plate-normalised HSF1 focus index: stronger effect = lower value
[14] = stronger effect = lower value, cell number ratio, induced over uninduced
[15] = measured here: relative caspase fold change +Dox/-Dox
[16] = measured here: total cells with miR-34 induction, stronger effect = lower value
[17] = measured here: total cells without miR-34 induction
[18] = MELAS cybrid survival, CellTiter-Glo 48 h, stronger effect = higher value
[19] = Rieske KO mouse fibroblast survival, CellTiter-Glo 72 h
[20] = at 0.000305 µM, OCI-C5x cells, with rucaparib 10 µM, 100% = cells with rucaparib alone
[21] = at 0.000305 µM, OCI-C5x cells, without rucaparib
[22] = at 0.000305 µM, OCI-P5x cells, with rucaparib 20 µM, 100% = cells with rucaparib alone
[23] = at 0.000305 µM, OCI-P5x cells, without rucaparib
[24] = at 0.00122 µM, OCI-C5x cells, with rucaparib 10 µM, 100% = cells with rucaparib alone
[25] = at 0.00122 µM, OCI-C5x cells, without rucaparib
[26] = at 0.00122 µM, OCI-P5x cells, with rucaparib 20 µM, 100% = cells with rucaparib alone
[27] = at 0.00122 µM, OCI-P5x cells, without rucaparib
[28] = at 0.00488 µM, OCI-C5x cells, with rucaparib 10 µM, 100% = cells with rucaparib alone
[29] = at 0.00488 µM, OCI-C5x cells, without rucaparib
[30] = at 0.00488 µM, OCI-P5x cells, with rucaparib 20 µM, 100% = cells with rucaparib alone
[31] = at 0.00488 µM, OCI-P5x cells, without rucaparib
[32] = at 0.0195 µM, OCI-C5x cells, with rucaparib 10 µM, 100% = cells with rucaparib alone
[33] = at 0.0195 µM, OCI-C5x cells, without rucaparib
[34] = at 0.0195 µM, OCI-P5x cells, with rucaparib 20 µM, 100% = cells with rucaparib alone
[35] = at 0.0195 µM, OCI-P5x cells, without rucaparib
[36] = at 0.0781 µM, OCI-C5x cells, with rucaparib 10 µM, 100% = cells with rucaparib alone
[37] = at 0.0781 µM, OCI-C5x cells, without rucaparib
[38] = at 0.0781 µM, OCI-P5x cells, with rucaparib 20 µM, 100% = cells with rucaparib alone
[39] = at 0.0781 µM, OCI-P5x cells, without rucaparib
[40] = at 0.313 µM, OCI-C5x cells, with rucaparib 10 µM, 100% = cells with rucaparib alone
[41] = at 0.313 µM, OCI-C5x cells, without rucaparib
[42] = at 0.313 µM, OCI-P5x cells, with rucaparib 20 µM, 100% = cells with rucaparib alone
[43] = at 0.313 µM, OCI-P5x cells, without rucaparib
[44] = at 1.25 µM, OCI-C5x cells, with rucaparib 10 µM, 100% = cells with rucaparib alone
[45] = at 1.25 µM, OCI-C5x cells, without rucaparib
[46] = at 1.25 µM, OCI-P5x cells, with rucaparib 20 µM, 100% = cells with rucaparib alone
[47] = at 1.25 µM, OCI-P5x cells, without rucaparib
[48] = at 5 µM, OCI-C5x cells, with rucaparib 10 µM, 100% = cells with rucaparib alone
[49] = at 5 µM, OCI-C5x cells, without rucaparib
[50] = at 5 µM, OCI-P5x cells, with rucaparib 20 µM, 100% = cells with rucaparib alone
[51] = at 5 µM, OCI-P5x cells, without rucaparib

COc1cc2c(Oc3ccc(NC(=O)C4(C(=O)Nc5ccc(F)cc5)CC4)cc3F)ccnc2cc1OCCCN1CCOCC1
inactive: fold change [10, 14] 1.06
992: cell count [10, 17]
active: AC50 [1] 2630 nM | AC50 [2] 8330 nM | AC50 [3] 18700 nM | AC50 [4] 6620 nM | AC50 [5] 3720 nM | AC50 [6] 1320 nM | AC50 [7] 11800 nM | AC50 [8] 5900 nM | IC50 [9] 3720 nM | z-score [11, 18] 2.58
0.0525: z-score [11, 19]
1060: cell count [10, 16]
0.77: fold change [10, 15]

CC[C@H](CC[C@@H](C)[C@H]1CC[C@H]2[C@@H]3CC=C4C[C@@H](O)CC[C@]4(C)[C@H]3CC[C@]12C)C(C)C
9330: cell count [10, 17]
8770: cell count [10, 16]
inactive: outcome [1] | outcome [2] | outcome [3] | outcome [4] | outcome [5] | outcome [6] | outcome [7] | outcome [8] | outcome [9] | fold change [10, 14] 0.94
0.534: fold change [10, 15]

CCS(=O)(=O)c1cccc(-c2cc(C(=O)NC3CCN(C)CC3)c(C)c3[nH]c4ncc(C)cc4c23)c1
0.946: fold change [10, 15]
1160: cell count [10, 16]
-0.249: z-score [11, 19]
1090: cell count [10, 17]
inactive: fold change [10, 14] 1.06
active: AC50 [1] 590 nM | AC50 [2] 2960 nM | AC50 [3] 2640 nM | AC50 [4] 5260 nM | AC50 [5] 1480 nM | AC50 [6] 590 nM | AC50 [7] 8330 nM | AC50 [8] 1480 nM | IC50 [9] 1480 nM | z-score [11, 18] 2.57

COCCn1c2c([n+](Cc3cnccn3)c1C)C(=O)c1ccccc1C2=O
551: cell count [10, 17]
active: AC50 [1] 9.34 nM | AC50 [2] 66.2 nM | AC50 [3] 46.9 nM | AC50 [4] 14.8 nM | AC50 [5] 1.66 nM | AC50 [6] 26.3 nM | AC50 [7] 23.5 nM | AC50 [8] 105 nM | IC50 [9] 29.5 nM | viability [12, 20] 92.6% | viability [12, 21] 88.5% | viability [12, 24] 88.5% | viability [12, 25] 93.8% | viability [12, 27] 99.4% | viability [12, 28] 90.5% | viability [12, 29] 91.8% | viability [12, 31] 49.6% | viability [12, 32] 83% | viability [12, 33] 14.6% | viability [12, 34] 61.5% | viability [12, 35] 8.64% | viability [12, 36] 11% | viability [12, 37] 3.7% | viability [12, 38] 18.6% | viability [12, 39] 1.55% | viability [12, 40] 3.83% | viability [12, 41] 2.36% | viability [12, 42] 1.82% | viability [12, 43] 0.757% | viability [12, 44] 2.25% | viability [12, 45] 1.76% | viability [12, 46] 1.09% | viability [12, 47] 0.567% | viability [12, 48] 0.969% | viability [12, 49] 1.42% | viability [12, 50] 0.522% | viability [12, 51] 0.371%
936: cell count [10, 16]
inactive: fold change [10, 14] 1.7 | z-score [11, 18] -0.74 | viability [12, 22] 116% | viability [12, 23] 108% | viability [12, 26] 128% | viability [12, 30] 114%
0.996: fold change [10, 15]
-2.86: z-score [11, 19]

O=C(Nc1c(Cl)cncc1Cl)c1ccc(OC(F)F)c(OCC2CC2)c1
-1.74: z-score [11, 19]
1.06: fold change [10, 15]
inactive: outcome [1] | outcome [2] | outcome [3] | outcome [4] | outcome [5] | outcome [6] | outcome [7] | outcome [8] | outcome [9] | fold change [10, 14] 0.886 | z-score [11, 18] -0.193
9050: cell count [10, 17]
8020: cell count [10, 16]

Cn1c(=O)c(F)c(Nc2ccc(I)cc2F)c2c(=O)n(C[C@@H](O)CO)cnc21
inactive: outcome [7] | plate-normalised HSF1 focus index [13] 1.1 | viability [12, 20] 107% | viability [12, 21] 128% | viability [12, 23] 106% | viability [12, 24] 102% | viability [12, 25] 116% | viability [12, 28] 104% | viability [12, 29] 118% | viability [12, 32] 102% | viability [12, 33] 111% | viability [12, 37] 103%
active: AC50 [1] 66.1 nM | AC50 [2] 264 nM | AC50 [3] 235 nM | AC50 [4] 3320 nM | AC50 [5] 132 nM | AC50 [6] 295 nM | AC50 [8] 66.1 nM | IC50 [9] 1860 nM | viability [12, 22] 96.8% | viability [12, 26] 81.5% | viability [12, 27] 78.8% | viability [12, 30] 69% | viability [12, 31] 76.3% | viability [12, 34] 59.1% | viability [12, 35] 66.1% | viability [12, 36] 88.1% | viability [12, 38] 54.4% | viability [12, 39] 64.1% | viability [12, 40] 86.7% | viability [12, 41] 88.4% | viability [12, 42] 43.7% | viability [12, 43] 47.9% | viability [12, 44] 58.9% | viability [12, 45] 92.3% | viability [12, 46] 34.4% | viability [12, 47] 38.4% | viability [12, 48] 49.3% | viability [12, 49] 61.2% | viability [12, 50] 2.17% | viability [12, 51] 26.7%
1.8: SSMD [13]
7260: cell count [13]

Cc1ccc(C(=O)Nc2ccc(CN3CCN(C)CC3)c(C(F)(F)F)c2)cc1C#Cc1cnc2cccnn12
7680: cell count [13]
active: AC50 [1] 590 nM | AC50 [2] 418 nM | AC50 [3] 6620 nM | AC50 [4] 1180 nM | AC50 [5] 661 nM | AC50 [6] 833 nM | AC50 [7] 8330 nM | AC50 [8] 2350 nM | IC50 [9] 2950 nM | viability [12, 20] 94.7% | viability [12, 24] 98% | viability [12, 30] 97% | viability [12, 32] 95.2% | viability [12, 35] 89.9% | viability [12, 36] 94.7% | viability [12, 38] 88.1% | viability [12, 40] 93.2% | viability [12, 42] 44.4% | viability [12, 43] 77.9% | viability [12, 44] 58.9% | viability [12, 46] 24.3% | viability [12, 47] 28.1% | viability [12, 48] 2.01% | viability [12, 49] 3.5% | viability [12, 50] 8.21% | viability [12, 51] 6.01%
597: cell count [10, 17]
inactive: fold change [10, 14] 1.36 | plate-normalised HSF1 focus index [13] 1.09 | z-score [11, 18] 1.37 | viability [12, 21] 114% | viability [12, 22] 108% | viability [12, 23] 114% | viability [12, 25] 122% | viability [12, 26] 103% | viability [12, 27] 111% | viability [12, 28] 104% | viability [12, 29] 130% | viability [12, 31] 107% | viability [12, 33] 127% | viability [12, 34] 102% | viability [12, 37] 117% | viability [12, 39] 111% | viability [12, 41] 118% | viability [12, 45] 116%
1.5: SSMD [13]
-2.78: z-score [11, 19]
1.05: fold change [10, 15]
814: cell count [10, 16]
